Measurements taken from PubChem BioAssay AID1159580 (chemical genetic matrix, 2015).
Screen size: about 5,500 compounds; about 2,000 (36%) were called active. Another 18% or so got no clear call; they are omitted. Rule as the data show it: active = normalized growth mostly below about 0.91 (no sharp cut-off); inconclusive = no clear call, values can overlap the other calls; inactive = mostly above about 0.92. This is one part of the list.

Experiment: chemical genetic growth profiling, strain panel (AID 1159580);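 also: tested at 20 µM; growth read once vehicle control cultures reached saturation at 30 °C; 1 = growth at the plate median or of vehicle wells; lower values mean less growth of the strain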
Details: growth OD

Measured: normalized growth

NC(=O)NCCCC(N)C(=O)O (configuration not stated)
inactive: S. cerevisiae deletion strains, locus YJR075W, strain HOC1, hits give low values 1.03 | S. cerevisiae deletion strains, locus YKL009W, strain mrt4, hits give low values 0.984 | S. cerevisiae deletion strains, locus YKL068W, hits give low values 0.999 | S. cerevisiae deletion strains, locus YKL085W, strain MDH1 (second series), hits give low values 1 | S. cerevisiae deletion strains, locus YKL085W, strain MDH1, hits give low values 1 | S. cerevisiae deletion strains, locus YKL160W, strain elf1, hits give low values 0.979 | S. cerevisiae deletion strains, locus YKL190W, strain CNB1, hits give low values 1.02 | S. cerevisiae deletion strains, locus YKR001C, strain vps1, hits give low values 1 | S. cerevisiae deletion strains, locus YKR026C, strain gcn3, hits give low values 1 | S. cerevisiae deletion strains, locus YKR091W, strain srl3, hits give low values 0.997 | S. cerevisiae deletion strains, locus YLL001W, strain dnm1, hits give low values 1 | S. cerevisiae deletion strains, locus YLL026W, hits give low values 1.01 | S. cerevisiae deletion strains, locus YLL041C, strain sdh2, hits give low values 0.987 | S. cerevisiae deletion strains, locus YLR027C, strain aat2, hits give low values 0.996 | S. cerevisiae deletion strains, locus YLR039C, strain RIC1, hits give low values 1.03 | S. cerevisiae deletion strains, locus YLR058C, strain SHM2, hits give low values 1.02 | S. cerevisiae deletion strains, locus YLR102C, strain apc9, hits give low values 0.997 | S. cerevisiae deletion strains, locus YLR113W, strain HOG1, hits give low values 1.02 | S. cerevisiae deletion strains, locus YLR221C, strain rsa3, hits give low values 0.971 | S. cerevisiae deletion strains, locus YLR258W, strain gsy2, hits give low values 1.03 | S. cerevisiae deletion strains, locus YLR262C, strain YPT6 (second series), hits give low values 1 | S. cerevisiae deletion strains, locus YLR262C, strain YPT6, hits give low values 1.04 | S. cerevisiae deletion strains, locus YLR268W, strain sec22, hits give low values 0.989 | S. cerevisiae deletion strains, locus YLR320W, strain mms22, hits give low values 1.03 | S. cerevisiae deletion strains, locus YLR330W, strain CHS5, hits give low values 1.01 | S. cerevisiae deletion strains, locus YLR342W, strain FKS1 (second series), hits give low values 1.01 | S. cerevisiae deletion strains, locus YLR342W, strain FKS1, hits give low values 1.01 | S. cerevisiae deletion strains, locus YLR357W, strain rsc2, hits give low values 1.01 | S. cerevisiae deletion strains, locus YLR370C, strain arc18, hits give low values 0.987 | S. cerevisiae deletion strains, locus YLR371W, strain rom2, hits give low values 0.995 | S. cerevisiae deletion strains, locus YLR384C, strain iki3, hits give low values 1 | S. cerevisiae deletion strains, locus YLR418C, strain cdc73, hits give low values 0.989 | S. cerevisiae deletion strains, locus YML016C, strain PPZ1, hits give low values 1.02 | S. cerevisiae deletion strains, locus YML032C, strain rad52, hits give low values 0.999 | S. cerevisiae deletion strains, locus YML120C, strain ndi1, hits give low values 0.962 | S. cerevisiae deletion strains, locus YML124C, strain tub3, hits give low values 0.989 | S. cerevisiae deletion strains, locus YMR058W, strain fet3, hits give low values 0.983 | S. cerevisiae deletion strains, locus YMR078C, strain ctf18, hits give low values 0.992 | S. cerevisiae deletion strains, locus YMR125W, strain sto1, hits give low values 1.01 | S. cerevisiae deletion strains, locus YMR129W, hits give low values 0.991 | S. cerevisiae deletion strains, locus YMR205C, strain PFK2, hits give low values 1.05 | S. cerevisiae deletion strains, locus YMR223W, strain ubp8, hits give low values 0.998 | S. cerevisiae deletion strains, locus YMR231W, strain pep5, hits give low values 1.01 | S. cerevisiae deletion strains, locus YMR263W, strain SAP30, hits give low values 1.02 | S. cerevisiae deletion strains, locus YMR307W, strain GAS1, hits give low values 1.02 | S. cerevisiae deletion strains, locus YNL067W, strain RPL9B, hits give low values 1.04 | S. cerevisiae deletion strains, locus YNL071W, strain lat1, hits give low values 0.999 | S. cerevisiae deletion strains, locus YNL128W, strain TEP1, hits give low values 1.04 | S. cerevisiae deletion strains, locus YNL153C, strain GIM3, hits give low values 1.02 | S. cerevisiae deletion strains, locus YNL183C, strain NPR1, hits give low values 0.963 | S. cerevisiae deletion strains, locus YNL209W, strain ssb2, hits give low values 1 | S. cerevisiae deletion strains, locus YNL233W, strain BNI4, hits give low values 1.02 | S. cerevisiae deletion strains, locus YNL248C, strain rpa49, hits give low values 0.941 | S. cerevisiae deletion strains, locus YNL250W, strain rad50, hits give low values 1 | S. cerevisiae deletion strains, locus YNL271C, strain bni1, hits give low values 0.992 | S. cerevisiae deletion strains, locus YNL298W, strain CLA4, hits give low values 1.01 | S. cerevisiae deletion strains, locus YNL307C, strain MCK1, hits give low values 0.981 | S. cerevisiae deletion strains, locus YNL322C, strain KRE1 (second series), hits give low values 0.988 | S. cerevisiae deletion strains, locus YNL322C, strain KRE1, hits give low values 1.02 | S. cerevisiae deletion strains, locus YNR049C, strain mso1, hits give low values 1 | S. cerevisiae deletion strains, locus YNR052C, strain pop2, hits give low values 1 | S. cerevisiae deletion strains, locus YOL006C, strain TOP1, hits give low values 1.04 | S. cerevisiae deletion strains, locus YOL012C, strain htz1 1.42 | S. cerevisiae deletion strains, locus YOL147C, strain pex11, hits give low values 0.994 | S. cerevisiae deletion strains, locus YOR001W, strain rrp6, hits give low values 0.958 | S. cerevisiae deletion strains, locus YOR061W, strain CKA2, hits give low values 1.03 | S. cerevisiae deletion strains, locus YOR069W, strain VPS5, hits give low values 1.01 | S. cerevisiae deletion strains, locus YOR070C, strain gyp1, hits give low values 0.999 | S. cerevisiae deletion strains, locus YOR080W, strain dia2, hits give low values 1.01 | S. cerevisiae deletion strains, locus YOR083W, strain WHI5, hits give low values 0.958 | S. cerevisiae deletion strains, locus YOR106W, strain vam3, hits give low values 0.978 | S. cerevisiae deletion strains, locus YOR136W, strain idh2, hits give low values 0.988 | S. cerevisiae deletion strains, locus YOR144C, strain elg1, hits give low values 0.993 | S. cerevisiae deletion strains, locus YOR184W, strain ser1, hits give low values 0.99 | S. cerevisiae deletion strains, locus YOR231W, strain MKK1, hits give low values 0.991 | S. cerevisiae deletion strains, locus YOR265W, strain rbl2, hits give low values 0.998 | S. cerevisiae deletion strains, locus YOR270C, strain vph1, hits give low values 0.964 | S. cerevisiae deletion strains, locus YOR290C, strain snf2, hits give low values 1 | S. cerevisiae deletion strains, locus YOR316C, strain cot1, hits give low values 0.996 | S. cerevisiae deletion strains, locus YPL051W, strain arl3, hits give low values 0.981 | S. cerevisiae deletion strains, locus YPL055C, strain LGE1, hits give low values 1.07 | S. cerevisiae deletion strains, locus YPL078C, strain atp4, hits give low values 0.949 | S. cerevisiae deletion strains, locus YPL106C, strain sse1, hits give low values 1.03 | S. cerevisiae deletion strains, locus YPL240C, strain hsp82, hits give low values 0.988 | S. cerevisiae deletion strains, locus YPL241C, strain CIN2, hits give low values 1.01 | S. cerevisiae deletion strains, locus YPL256C, strain CLN2, hits give low values 0.988 | S. cerevisiae deletion strains, locus YPR119W, strain clb2, hits give low values 0.995 | S. cerevisiae deletion strains, locus YPR141C, strain kar3, hits give low values 1 | S. cerevisiae deletion strains, locus YPR163C, strain tif3, hits give low values 0.989 | S. cerevisiae deletion strains, locus YPR167C, strain met16, hits give low values 0.995 | S. cerevisiae deletion strains, strain wtn01, hits give low values 0.986 | S. cerevisiae strains, strain wild type, hits give low values 1.01
